Reference: PubChem BioAssay (NCATS)
Inconclusive results are not listed. Activity calls are given as the source filed them. Calls follow the shape of the dose curve; as a rule, active = well fitted curve in the direction sought with a large enough effect; inconclusive = small, poorly fitted or top-dose-only effect, or another doubt; inactive = no such curve, though single readings can be large; an effect the other way counts as inactive or inconclusive.

Key:
[1] = biological target: Rap guanine nucleotide exchange factor 3 (Homo sapiens) (UniProt O95398); assay: Confirmatory qHTS for antagonist of cAMP-regulated guanine nucleotide exchange factor 3 (EPAC1) (AID 1645880); details: EPAC1 Rap1B-BODIPY-GDP exchange, fluorescence; activity, negative = inhibition: at 115 µM (top of the series); also: nearly all actives have a fitted effect of over 55% in size; also: potency is read from the fitted curve at half-maximal effect;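 as to activity, negative = inhibition: plate controls were DMSO only for no effect and full effect of the ATA control for full effect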
Method in brief: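 Nucleotide exchange uses 100 nM EPAC1, 250 nM RAP1B-BODIPY-GDP and 50 uM GDP, with compounds in a concentration-titration series. After 5 min at room temperature, fluorescence (480 nm ex/540 nm em) is read every 5 min for 30 min. Data are normalized to control ATA and DMSO.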

[2] = biological target: Rap guanine nucleotide exchange factor 3 (Homo sapiens) (UniProt O95398); assay: Confirmatory qHTS for agonist of cAMP-regulated guanine nucleotide exchange factor 3 (EPAC1) (AID 1645881); also: nearly all actives have a fitted effect of over 75% in size; also: potency is read from the fitted curve at half-maximal effect;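 as to activation: EPAC1 catalysed release of BODIPY-GDP from Rap1B seen as fluorescence loss; 100% = effect of cAMP agonist control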
[3] = biological target: Rap guanine nucleotide exchange factor 3 (Homo sapiens) (UniProt O95398); assay: Counterscreen qHTS for antagonist of cAMP-regulated guanine nucleotide exchange factor 3 (EPAC1) (AID 1645888);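 also: fluorescence loss as bound BODIPY-GDP is released from Rap1B; % of control where 0% means no effect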
Method in brief: (§1)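 Rap1B-BODIPY-GDP 250 nM + GDP 50 uM; cpds 7-pt, final 9.74 nM–152 uM (activator mode) or from 7.32 nM upwards (inhibitor mode); RT; FI 480/540 nm at 5 and 30 min, then ± cAMP, reread.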

[4] = biological target: Rap guanine nucleotide exchange factor 4 (Homo sapiens) (UniProt Q8WZA2); assay: Confirmatory qHTS for antagonist of cAMP-regulated guanine nucleotide exchange factor 4 (EPAC2) (AID 1645885); also: % is scaled to controls: 0 for no effect and ±100 for the full control effect; nearly all actives have a fitted effect of over 25% in size
[5] = biological target: Rap guanine nucleotide exchange factor 3 (Homo sapiens) (UniProt O95398); assay: Counterscreen qHTS for agonist of cAMP-regulated guanine nucleotide exchange factor 3 (EPAC1) (AID 1645889); also: nearly all actives have a fitted effect of over 40% in size; also: potency is read from the fitted curve at half-maximal effect; as to activation: % of control where 0% means no effect
Method in brief: as §1

[6] = biological target: Tumor susceptibility gene 101 protein (Homo sapiens) (UniProt Q99816); assay: qHTS Assay for Iinhibitors of HIV-1 Budding by Blocking the Interaction of PTAP/TSG101: Hit Validation (AID 651600); also: potency is read from the fitted curve at half-maximal effect; nearly all actives have a fitted effect of over 70% in size
Method in brief: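 Compounds are added to the Tsg101 binding domain (10 uM final) in pH 7.5 HEPES buffer. FITC-PTAP peptide follows at 50 nM final. After 20 min at r.t., polarized FITC emission is measured.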

Chain of Rap guanine nucleotide exchange factor 3 (Homo sapiens) (O95398 whole entry, looked up): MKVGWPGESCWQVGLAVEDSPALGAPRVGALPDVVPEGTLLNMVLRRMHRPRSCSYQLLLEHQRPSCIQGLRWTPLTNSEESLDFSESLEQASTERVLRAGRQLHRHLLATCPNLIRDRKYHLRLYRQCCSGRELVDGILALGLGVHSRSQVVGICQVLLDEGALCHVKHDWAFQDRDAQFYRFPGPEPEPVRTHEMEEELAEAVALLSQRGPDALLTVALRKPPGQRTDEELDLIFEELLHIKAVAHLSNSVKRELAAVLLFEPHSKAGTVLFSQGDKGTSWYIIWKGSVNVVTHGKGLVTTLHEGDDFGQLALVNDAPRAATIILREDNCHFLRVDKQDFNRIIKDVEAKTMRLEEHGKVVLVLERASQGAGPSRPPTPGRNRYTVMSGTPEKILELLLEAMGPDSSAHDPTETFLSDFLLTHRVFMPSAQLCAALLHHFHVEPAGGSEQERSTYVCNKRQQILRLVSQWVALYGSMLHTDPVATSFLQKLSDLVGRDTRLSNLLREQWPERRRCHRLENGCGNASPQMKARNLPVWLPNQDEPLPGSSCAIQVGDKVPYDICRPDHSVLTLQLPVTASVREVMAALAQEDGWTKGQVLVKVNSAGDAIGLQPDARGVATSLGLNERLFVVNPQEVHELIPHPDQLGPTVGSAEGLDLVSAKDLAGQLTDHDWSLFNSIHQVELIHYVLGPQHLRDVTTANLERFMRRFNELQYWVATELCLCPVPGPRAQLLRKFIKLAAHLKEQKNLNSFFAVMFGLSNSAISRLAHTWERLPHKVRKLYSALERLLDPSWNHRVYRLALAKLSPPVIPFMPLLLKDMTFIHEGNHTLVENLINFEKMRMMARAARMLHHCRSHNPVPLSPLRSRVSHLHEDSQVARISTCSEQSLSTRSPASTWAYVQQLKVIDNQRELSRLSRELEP
Chain of Rap guanine nucleotide exchange factor 4 (Homo sapiens) (Q8WZA2 whole entry, looked up): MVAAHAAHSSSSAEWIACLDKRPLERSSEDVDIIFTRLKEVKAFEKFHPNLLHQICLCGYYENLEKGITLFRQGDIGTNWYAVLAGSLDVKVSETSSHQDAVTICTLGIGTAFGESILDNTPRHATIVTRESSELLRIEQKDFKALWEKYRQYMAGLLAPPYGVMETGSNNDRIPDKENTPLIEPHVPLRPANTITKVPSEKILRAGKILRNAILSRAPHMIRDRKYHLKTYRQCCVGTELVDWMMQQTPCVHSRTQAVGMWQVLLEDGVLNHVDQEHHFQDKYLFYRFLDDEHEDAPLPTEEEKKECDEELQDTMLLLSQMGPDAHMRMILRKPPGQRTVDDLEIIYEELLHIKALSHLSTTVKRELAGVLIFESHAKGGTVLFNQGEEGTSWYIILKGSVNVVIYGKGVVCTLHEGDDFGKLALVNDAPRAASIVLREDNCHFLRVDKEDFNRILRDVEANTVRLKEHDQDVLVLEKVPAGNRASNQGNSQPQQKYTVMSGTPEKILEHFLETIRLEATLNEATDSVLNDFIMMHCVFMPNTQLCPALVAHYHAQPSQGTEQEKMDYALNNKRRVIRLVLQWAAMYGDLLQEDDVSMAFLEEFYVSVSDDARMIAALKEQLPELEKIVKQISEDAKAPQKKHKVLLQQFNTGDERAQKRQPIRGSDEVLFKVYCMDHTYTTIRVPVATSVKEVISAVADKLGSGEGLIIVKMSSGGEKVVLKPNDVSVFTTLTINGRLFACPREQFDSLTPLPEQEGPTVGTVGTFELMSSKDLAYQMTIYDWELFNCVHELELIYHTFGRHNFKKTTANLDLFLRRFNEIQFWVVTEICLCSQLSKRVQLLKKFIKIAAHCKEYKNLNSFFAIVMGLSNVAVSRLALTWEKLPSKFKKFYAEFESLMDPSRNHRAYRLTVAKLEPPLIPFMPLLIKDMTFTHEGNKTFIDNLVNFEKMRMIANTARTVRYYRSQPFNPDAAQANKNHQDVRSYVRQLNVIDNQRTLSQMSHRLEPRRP
Chain of Tumor susceptibility gene 101 protein (Homo sapiens) (Q99816 whole entry, looked up, the tested form may be a part): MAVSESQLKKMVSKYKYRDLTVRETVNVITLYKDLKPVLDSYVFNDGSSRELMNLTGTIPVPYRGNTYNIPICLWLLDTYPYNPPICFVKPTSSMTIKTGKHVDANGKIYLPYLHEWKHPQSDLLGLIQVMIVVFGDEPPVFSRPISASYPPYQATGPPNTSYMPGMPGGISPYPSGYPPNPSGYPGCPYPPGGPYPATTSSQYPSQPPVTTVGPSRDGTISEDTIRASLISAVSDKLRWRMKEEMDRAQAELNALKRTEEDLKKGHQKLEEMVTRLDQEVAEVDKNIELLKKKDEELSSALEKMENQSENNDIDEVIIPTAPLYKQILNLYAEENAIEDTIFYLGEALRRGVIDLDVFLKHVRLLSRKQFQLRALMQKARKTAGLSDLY

Cc1nn(-c2c(Cl)cc(Cl)cc2Cl)c(=O)c2ccccc12
inactive: Potency [1] | Potency [2] | Potency [3]

COC(=O)NCc1c(C)nn(-c2ccccc2)c1-n1cccc1
inactive: Potency [1] | Potency [2] | Potency [4] | Potency [5]

COc1ccc2ccccc2c1C(O)c1nccn1C (stereo not drawn)
inactive: Potency [1] | Potency [2] | Potency [4] | Potency [3]
active: Potency [6] 8.19 µM

CCc1ccc[n+](-c2[nH]c(=O)sc2/C=N/NC([S-])=Nc2ccccc2)c1
inactive: Potency [1] | Potency [2] | Potency [4] | Potency [3]
active: Potency [6] 14.6 µM | Potency [5] 50.1 µM

CCCCC[C@@H]1C=C(C(=O)O)[C@H](c2ccc(Cl)c(Cl)c2)N1S(=O)(=O)c1ccc(C)cc1
inactive: Potency [2] | Potency [3] | Potency [5]
active: Potency [1] 30.1 µM

COc1ccc(C(=O)N(Cc2ccccc2)c2cccc(C)c2)cc1
inactive: Potency [1] | Potency [2] | Potency [3] | Potency [5]

Cc1ccc(C2N(c3ccc(Cl)cc3)C(=O)N3CCCN23)cc1 (stereo not drawn)
inactive: Potency [1] | Potency [2] | Potency [3] | Potency [5]

Cc1ccc(N2CC(NC(=O)C(=O)c3c[nH]c4ccccc34)CC2=O)cc1C (stereo not drawn)
inactive: Potency [1] | Potency [2] | Potency [3]

COc1ccc2c(c1)CCc1c(C(=O)N3CCCc4ccccc43)noc1-2
inactive: Potency [1] | Potency [2] | Potency [3]

COc1ccc(C2CC(=O)Oc3cc(C)c(Cl)cc32)cc1 (stereo not drawn)
inactive: Potency [1] | Potency [2] | Potency [3]

CC1CCCN(C2(O)C(=O)Nc3ccc(Br)cc32)C1 (stereo not drawn)
inactive: Potency [1] | Potency [2] | Potency [3]

Cn1ccc2c(N3CCCCCCC3)cc3c(c21)C1CCC3O1 (stereo not drawn)
inactive: Potency [1] | Potency [2] | Potency [3]

Cc1cc(C)c2c(CN3CCCCC3C)cc(=O)oc2c1 (stereo not drawn)
inactive: Potency [1] | Potency [2] | activity change, negative = inhibition [3] -3.91% [at 30.8 µM]

Cc1nc(Nc2ccc(Br)cc2Br)c([N+](=O)[O-])c(=O)[nH]1
inactive: Potency [1] | Potency [2] | Potency [3]

Cc1oc2cc(Br)c(O)c(Br)c2c1-c1ccccc1
inactive: Potency [1] | Potency [2] | Potency [3]

COC(=O)C1=NN(c2ccccc2)C2(S1)SC(C(C)=O)=C(C)N2c1ccccc1 (stereo not drawn)
inactive: Potency [1] | Potency [2] | Potency [3]

O=C(O)CCNC(=O)c1ccc(NC(=O)C(c2ccccc2)c2ccccc2)cc1
inactive: Potency [1] | Potency [2] | Potency [3]

CC1CCCN(C2(O)C(=O)Nc3c(C(F)(F)F)cccc32)C1 (stereo not drawn)
inactive: Potency [1] | Potency [2] | activity change, negative = inhibition [3] -14.6% [at 30.8 µM]

COc1ccc(C2CC(=O)Oc3ccc(OC)cc32)cc1 (stereo not drawn)
inactive: Potency [1] | Potency [2] | activity change, negative = inhibition [3] -2.08% [at 30.8 µM]

COC(=O)c1ccc2nc(-c3ccc(F)cc3)c(CC3CCCCC3)n2c1
inactive: Potency [1] | Potency [2] | activity change, negative = inhibition [3] -8.86% [at 30.8 µM] | activation [5] 6.82% [at 30.8 µM]

CC1CN(c2nc(-c3ccccc3)nc3ccccc23)CC(C)O1 (stereo not drawn)
inactive: Potency [1] | Potency [2] | activity change, negative = inhibition [3] 3.46% [at 30.8 µM] | activation [5] 21.3% [at 30.8 µM]

O=C(O)Cc1ccc(NC(=O)C(c2ccccc2)c2ccccc2)cc1
inactive: Potency [1] | Potency [2] | activity change, negative = inhibition [3] -6.7% [at 30.8 µM] | activation [5] 5.55% [at 30.8 µM]

CCOc1ccc(S(=O)(=O)N2CCCCC2)c(C)c1C
inactive: Potency [1] | Potency [2] | Potency [3]

Cc1ccc(CN(Cc2ccco2)C(=O)c2ccco2)cc1
inactive: Potency [1] | Potency [2] | activity change, negative = inhibition [3] -4.7% [at 30.8 µM] | activation [5] 27.7% [at 30.8 µM]

CCn1c(=O)c(C(=O)NNS(=O)(=O)c2ccc(C)cc2)c(O)c2ccccc21
inactive: Potency [2] | Potency [3]
active: Potency [1] 75.7 µM

CCN(Cc1cc(=O)oc2cc(C)ccc12)c1ccccc1
inactive: Potency [1] | Potency [2] | Potency [3]

C=CCOc1ccc(/C=N/NC(C)=O)cc1OCC
inactive: Potency [1] | Potency [2] | Potency [3] | Potency [5]

O=c1cc(N2CCCCC2)c(-c2ccccc2)nn1Cc1ccccc1
inactive: Potency [1] | Potency [2] | Potency [3]

COc1ccc(C2=CC3=C(Br)C(=O)C(C)(OC(=O)c4cccs4)C(=O)C3=CO2)cc1 (stereo not drawn)
active: Potency [1] 16.9 µM
inactive: Potency [2] | Potency [3]

COc1cc(N)ccc1-c1cc2ccccc2oc1=O
inactive: Potency [1] | Potency [2] | Potency [3]

COc1ccc2c(c1)CCc1c(C(=O)N(C)c3ccccc3)noc1-2
inactive: Potency [1] | Potency [2] | Potency [3]

Cc1ccc(C23CC4CC(CC(C(=O)N(C)C)(C4)C2)C3)cc1
inactive: Potency [1] | Potency [2] | Potency [3]

O=C1OC(c2ccccc2)(c2ccccc2)c2ccsc21
inactive: Potency [1] | Potency [2] | Potency [3]

COc1ccc(-n2cc(-c3ccccc3)c3c(N4CCOCC4)ncnc32)cc1
inactive: Potency [1] | Potency [2] | Potency [3]

COc1ccc(-c2ccc(CCC(=O)O)n2-c2ccc(Cl)cc2C)cc1
inactive: Potency [1] | Potency [2] | Potency [3] | Potency [5]

CC(=O)Nc1ccc(NC(=O)C2Cc3c(-c4ccc5c(c4)OCO5)ccnc3O2)cc1 (stereo not drawn)
inactive: Potency [1] | Potency [2] | Potency [3]

COC(=O)c1cn(C(=O)c2ccc(C)cc2C)c2ccccc12
inactive: Potency [1] | Potency [2] | Potency [3] | Potency [5]

CC1CN(c2nc3ccccc3cc2-c2ccccc2)CC(C)O1 (stereo not drawn)
inactive: Potency [1] | Potency [2] | Potency [3] | Potency [5]

O=C(c1ccccc1F)n1c2c(c3ccccc31)CCCC2
inactive: Potency [1] | Potency [2] | Potency [3]

CCCC(CNC(C)=O)(C1=CCCCC1)c1ccccc1 (stereo not drawn)
inactive: Potency [1] | Potency [2] | activity change, negative = inhibition [3] 1.17% [at 30.8 µM] | activation [5] 15.1% [at 30.8 µM]

COC(=O)c1cn(S(=O)(=O)c2ccccc2)c2ccccc12
inactive: Potency [1] | Potency [2] | Potency [3]

O=C(O)c1ccc(NC(=O)C(c2ccccc2)c2ccccc2)cc1
inactive: Potency [1] | Potency [2] | Potency [3]

CCCNC(=O)c1ccc(N2CCC3(CC2)CC(c2ccccc2)=NO3)c(NC(=O)c2ccccc2)c1
inactive: Potency [1] | Potency [2] | Potency [3] | Potency [5]

Cc1ccc(O)c(C(=O)c2cc(C#N)c(=O)n(-c3nccs3)c2)c1
active: Potency [2] 100 µM | Potency [5] 35.5 µM
inactive: Potency [1] | Potency [3]

Cc1cc(C)c(C(=O)c2ccccc2)c(C)c1
inactive: Potency [1] | Potency [2] | Potency [3] | Potency [5]

CCCC[C@@H]1C=C(C(=O)O)[C@H](c2ccc(Cl)c(Cl)c2)N1S(=O)(=O)c1ccc(C)cc1
inactive: Potency [2] | Potency [3] | Potency [5]
active: Potency [1] 84.9 µM

Cc1cc(C)c2c(c1)OC(=O)CC2c1ccccc1C (stereo not drawn)
inactive: Potency [1] | Potency [2] | Potency [3] | Potency [5]

COc1ccc(-c2noc(CN(C(=O)c3c(-c4ccccc4Cl)noc3C)C(C)C)n2)cc1
inactive: Potency [1] | Potency [2] | Potency [3] | Potency [5]

Cc1ccc(C2(c3noc(CN(C)Cc4ccccn4)n3)CCCC2)cc1
inactive: Potency [1] | Potency [2] | activity change, negative = inhibition [3] -21.5% [at 30.8 µM] | activation [5] 1.73% [at 30.8 µM]

O=C(/C=C/c1cccc(Cl)c1Cl)OCC(=O)N1CCOCC1
inactive: Potency [1] | Potency [2] | Potency [3] | Potency [5]

CC1(C(=O)Nc2ccc3c(c2)OCO3)CCN1Cc1cccc2c1OCO2 (stereo not drawn)
inactive: Potency [1] | Potency [2] | activity change, negative = inhibition [3] -9.44% [at 30.8 µM] | activation [5] 19.3% [at 30.8 µM]

O=C(c1noc2c1CCc1ccccc1-2)N1CCCc2ccccc21
inactive: Potency [1] | Potency [2] | Potency [3] | Potency [5]

COC(=O)c1ccc2nc(-c3ccc(F)cc3)c(Cc3cccc(F)c3)n2c1
inactive: Potency [1] | Potency [2] | Potency [3] | Potency [5]

O=C1[C@H]2CCC=C[C@H]2[C@H](c2ccccc2Br)N1Cc1ccccc1
inactive: Potency [1] | Potency [2] | Potency [3] | Potency [5]

COC(=O)c1ccc2nc(-c3cccc(Br)c3)c(Cc3ccsc3)n2c1
inactive: Potency [1] | Potency [2] | activity change, negative = inhibition [3] -25% [at 30.8 µM] | activation [5] 17.8% [at 30.8 µM]

CC(C)c1nc2cc(Cl)ccc2n(Cc2ccccc2)c1=O
inactive: Potency [1] | Potency [2] | Potency [3] | Potency [5]

CCOc1cc(C)c(S(=O)(=O)N2CCCCC2)cc1C
inactive: Potency [1] | Potency [2] | Potency [3] | Potency [5]

Cc1ccc(C2(c3noc(CN(C)CC4CCCCO4)n3)CCCC2)cc1 (stereo not drawn)
inactive: Potency [1] | Potency [2] | activity change, negative = inhibition [3] -7.57% [at 30.8 µM] | activation [5] -0.372% [at 30.8 µM]

CCCCC1=C(C(=O)OCC)C(C(=O)OCC)Oc2ccccc21 (stereo not drawn)
inactive: Potency [1] | Potency [2] | Potency [3] | Potency [5]

CC(OC(=O)c1ccccc1Oc1ccccc1)C(=O)NC1CC1 (stereo not drawn)
inactive: Potency [1] | Potency [2] | Potency [3] | Potency [5]

COc1ccc2cc(S(=O)(=O)N3CCCC3)ccc2c1
inactive: Potency [1] | Potency [2] | activity change, negative = inhibition [3] -17.9% [at 30.8 µM] | activation [5] 13.3% [at 30.8 µM]

CCOC(=O)C1Oc2ccccc2C(c2ccc(F)cc2)=C1C(=O)OC (stereo not drawn)
inactive: Potency [1] | Potency [2] | activity change, negative = inhibition [3] -24.6% [at 30.8 µM] | activation [5] 13.2% [at 30.8 µM]

CCc1ccc([C@@H]2CC=C(C(=O)O)[C@H](c3ccc(Cl)cc3)N2S(=O)(=O)c2ccc(C)cc2)cc1
active: Potency [1] 50.1 µM
inactive: Potency [2] | activity change, negative = inhibition [3] -9.33% [at 30.8 µM] | activation [5] 4.76% [at 30.8 µM]
